The record followed here is PubChem BioAssay (NCATS).

Test [1] deals with Glutathione peroxidase 1 (Homo sapiens) (UniProt P07203). The experiment in a line: Primary qHTS Assay for Inhibitors of Recombinant Selenoprotein Glutathione Peroxidase 1 (GPX1) (AID 1845191). Further: nearly all actives have a fitted effect of over 65% in size. Further: potency means the concentration at half of the fitted maximal effect. On activity, negative = inhibition: on the % scale 0 is the no-effect control and ±100 the full control effect. The procedure, abridged:
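GR-coupled readout: NADPH consumption tracked by fluorescence, ex 340/em 450 nm, at t=0 and after 15 min at RT. Final mix 10 nM GPX1, 1 mM GSH, 0.5 mM CHP, 0.5 mM NADPH, 100 nM GR, 0.01% BSA, following 30 min enzyme–compound preincubation.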
On the technique in general: In qHTS, concentration-response curves come from the screen itself.

Test [2] concerns the target Phospholipid hydroperoxide glutathione peroxidase GPX4 (Homo sapiens) (UniProt P36969). Description: Primary qHTS Assay for Inhibitors of Recombinant Selenoprotein Glutathione Peroxidase 4 (GPX4) (AID 1845192). Further: nearly all actives have a fitted effect of over 65% in size. In short, it runs like this:
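Steps: GPX4 plus compound, 30 min RT; add GR/GSH/NADPH master mix; start with cumene hydroperoxide; read 340/450 nm fluorescence at 0 and 15 min. Finals were 200 nM GPX4, 1 mM GSH, 0.5 mM CHP, 0.5 mM NADPH, 100 nM GR.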

The target in test [3] is Luciferin 4-monooxygenase (Photinus pyralis) (UniProt P08659). The experiment in a line: Primary firefly luciferase (FLuc) qHTS assay for identification of artifact compounds. (AID 1845220). Further: nearly all actives have a fitted effect of over 60% in size. Further: potency means the concentration at half of the fitted maximal effect. In short, it runs like this: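 Enzymatic FLuc inhibition assay: compounds pre-exposed to luciferin/ATP (10 uM each) for 15 min, then purified P. pyralis enzyme at 10 nM added. Read-out: luminescence at 5 min.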

The subject of test [4] is Nanoluciferase (engineered Oplophorus gracilirostris luciferase). Description: Primary Nanoluciferase (NLuc) qHTS assay for identification of artifact compounds. (AID 1845222).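 Further: NLuc secreted into diluted conditioned medium of S16 cells; series mostly up to about 54 µM; 0% = DMSO and -100% = no enzyme.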 The procedure, abridged:
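S16 cell supernatant NLuc, 1:55; cpds qHTS; 15 min RT dark; Nano-Glo substrate 1:100, 5 min; luminescence; Hill fit of % inhibition.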

Test [5] is described as follows: Primary redox qHTS assay for identification of artifact compounds. (AID 1845223).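 Further: 0% = DMSO and 100% = reference compound.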 In short, it runs like this:
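Redox-cycling detection via DTT (250 uM final) oxidation coupled to Amplex Red (25 uM)/HRP (250 mU/mL) in HBSS. 15 min preincubation plus 30 min after DTT, room temperature. Ex/Em 525/598 nm; 4-parameter Hill fit against DMSO and 10 uM DA3003.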

A short description of test [6]: Quantitative High-Throughput drug screen in 47 multiple myeloma cell lines against the NCATS MIPE library collection: FR4_PLB cell viability assay (AID 1918924; further: nearly all actives have a fitted effect of over 35% in size; further: potency means the concentration at half of the fitted maximal effect). In short, it runs like this: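 Steps: seed 500 cells per well; pin-transfer MIPE 4.0 library; incubate 48 h at 37C, 5% CO2, humidified; add CellTiter-Glo, 5 min room temperature; read luminescence.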
Test [7] can be described thus: Quantitative High-Throughput drug screen in 47 multiple myeloma cell lines against the NCATS MIPE library collection: EJM_DSMZ cell viability assay (AID 1918926; further: nearly all actives have a fitted effect of over 30% in size; further: potency means the concentration at half of the fitted maximal effect). In short, it runs like this:
(§1)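 qHTS of the MIPE 4.0 collection: 500 myeloma cells/well, 48 h drug exposure at 37C in 5% CO2, then CellTiter-Glo for 5 min at room temperature before luminescence reading.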

Test [8] is described as follows: Quantitative High-Throughput drug screen in 47 multiple myeloma cell lines against the NCATS MIPE library collection: Delta47_JCRB cell viability assay (AID 1918925; further: nearly all actives have a fitted effect of over 45% in size; further: potency means the concentration at half of the fitted maximal effect). In short, it runs like this:
as §1

A short description of test [9]: Primary fluorescence-based thiol-reactive (MSTI) qHTS assay for identification of artifact compounds. (AID 1845221).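 Further: series mostly up to about 54 µM; thiol-reactive compounds lower the probe fluorescence signal; nearly all actives have a fitted effect of over 65% in size.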 In short, it runs like this:
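In PBS pH 7.4 with 2% DMSO, each compound met 4 uM MSTI for one hour at ambient temperature, shielded from light, before fluorescence detection.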

Test [10] can be described thus: Quantitative High-Throughput drug screen in 47 multiple myeloma cell lines against the NCATS MIPE library collection: AMO1_DSMZ cell viability assay (AID 1918927; further: nearly all actives have a fitted effect of over 30% in size; further: potency means the concentration at half of the fitted maximal effect). In short, it runs like this:
as §1

Records with an inconclusive call do not appear. Some structures have more than one record in an assay (separate samples or runs), and their calls can disagree. Activity calls are given as the source filed them. The call rests on the fitted dose curve; in most records, active means well fitted curve in the direction sought with a large enough effect; inconclusive means small, poorly fitted or top-dose-only effect, or another doubt; inactive means no such curve, though single readings can be large; an effect the other way counts as inactive or inconclusive.

Chain of Phospholipid hydroperoxide glutathione peroxidase GPX4 (Homo sapiens) (P36969 whole entry, looked up): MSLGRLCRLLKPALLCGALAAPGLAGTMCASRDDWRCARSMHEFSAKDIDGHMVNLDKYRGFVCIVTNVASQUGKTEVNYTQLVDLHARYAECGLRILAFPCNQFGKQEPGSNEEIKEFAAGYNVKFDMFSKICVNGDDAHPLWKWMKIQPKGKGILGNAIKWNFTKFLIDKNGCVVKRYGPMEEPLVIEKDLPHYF
Chain of Glutathione peroxidase 1 (Homo sapiens) (P07203 whole entry, looked up): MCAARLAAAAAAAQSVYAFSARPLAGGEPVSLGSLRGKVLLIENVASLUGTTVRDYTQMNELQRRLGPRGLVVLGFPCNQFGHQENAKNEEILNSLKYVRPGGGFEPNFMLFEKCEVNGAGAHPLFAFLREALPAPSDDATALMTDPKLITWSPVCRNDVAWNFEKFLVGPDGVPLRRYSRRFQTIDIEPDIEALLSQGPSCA

For `CS(=O)(=O)c1ccc(C(=O)Nc2ccc(Cl)c(-c3ccccn3)c2)c(Cl)c1`, the Potency entry in test [1], in test [2], in test [3], in test [6] and in test [7] was “inactive” in each case. Also, the call in [4] and in test [5] was inactive.
Turning to `Cc1cc(Nc2nc(N[C@@H](C)c3ncc(F)cn3)ncc2Cl)n[nH]1`, the Potency entry in test [1], in [2], in [3] and in [8] was “inactive” throughout. The result in test [4] and in test [5] was inactive. Besides, the Potency in test [7] was 2.64 µM (active).
With `O=c1[nH]c(-c2ccc(C(F)(F)F)cc2)nc2c1CSCC2`, the Potency result in test [1], in [2], in test [3], in [9], in [6] and in test [10] was “inactive” in each case. For the same molecule, the molecule was called inactive in [4] and in [5].
Turning to `CCOc1cc(C(=O)Nc2ccc(Cl)c(-c3nc4ccccc4[nH]3)c2)cc(OCC)c1OCC`, the Potency entry in [1], in test [2] and in test [3] was “inactive” in each case. Also, the outcome in test [4] and in test [5] was inactive. The Potency in [8] was 18.7 µM (active); in [7], 13.2 µM (active).
Turning to `Nc1ncnc2nc(-c3ccc(N4CCOCC4)nc3)cc(-c3cccc(Br)c3)c12`, the Potency result in test [1] and in test [2] was “inactive” in each case.
As for `CN(C(=O)c1ccc(F)cc1C(F)(F)F)C1CCN(c2nnc(-c3ccnn3C)c3ccccc23)CC1`, the Potency entry in test [1], in test [2] and in [3] was “inactive” throughout. The outcome in test [4] and in [5] was inactive.
Regarding `CC1(C)Cc2c(-c3ccccc3)c(-c3ccc(Cl)cc3)c(CC(=O)O)n2C1`, the Potency result in test [1], in [2], in [3] and in [9] was “inactive” in each case. The call in test [4] was inactive.
For the molecule `Cc1ccnc(NS(=O)(=O)c2ccc(NC(=O)Nc3ccc(S(=O)(=O)Nc4nccc(C)n4)cc3)cc2)n1`, the Potency entry in test [1], in test [2] and in test [3] was “inactive” in each case. For the same molecule, the molecule was classed as inactive in test [5]. Besides, the Potency in test [10] was 14.8 µM (active).
Regarding `CC[C@H](Nc1ncnc2nc[nH]c12)c1nc2cccc(F)c2c(=O)n1-c1ccccc1`, the Potency entry in test [1], in [2] and in [10] was “inactive” throughout. For the same molecule, the outcome in test [3] is “inactive [at 11.6 µM]”. For the same molecule, the activity, negative = inhibition in [4] is -6.53% [at 11.6 µM] (inactive). For the same molecule, the redox activity (% of DA3003) in [5] was 6.84% [at 11.5 µM] (inactive). Further, the values for the Potency in [6], in test [8] and in test [7] were 20.9 µM (active), 5.26 µM (active) and 14.8 µM (active), respectively.
Consider `C[C@H](NC(=O)Cc1cc(F)cc(F)c1)C(=O)N[C@@H]1C(=O)N(C)c2ccccc2-c2ccccc21`, for which the Potency result in test [1], in test [2] and in test [3] was “inactive” each time. The result in test [4] and in test [5] was inactive. In addition, in test [8], the Potency is 7.43 µM (active).
Regarding `CNC(=O)c1ccccc1Sc1ccc2c(/C=C/c3ccccn3)n[nH]c2c1`, the Potency result in test [1], in test [2] and in test [9] was “inactive” in each case. In test [3], the Potency is 1.9 µM (active). Moreover, the outcome in test [4] and in [5] was inactive.
For `CN(C)C(=O)c1ccc(S(=O)(=O)c2ccc(NC(=O)[C@@](C)(O)C(F)(F)F)c(Cl)c2)cc1`, the Potency entry in test [1], in test [2] and in [3] was “inactive” in each case. The molecule was called inactive in [4] and in test [5]. The Potency in [7] is 23.5 µM (active); in test [10], 14.8 µM (active).
For the molecule `O=C(NOC[C@H](O)CO)c1ccc(F)c(F)c1Nc1ccc(I)cc1F`, the Potency result in [1], in test [2], in test [3], in [9], in test [6] and in test [7] was “inactive” in each case. In addition, the outcome in [4] and in [5] was inactive. Also, the Potency in test [8] is 0.0118 µM (active); in test [10], 3.72 µM (active).
As to `CC(C)OC(=O)C1=CN(C(=O)c2ccc(F)c(F)c2)CC(C)(C)c2c1[nH]c1ccccc21`, the Potency result in test [1], in test [2], in test [3], in test [6] and in [7] was “inactive” throughout. Besides, the call in test [4] and in test [5] was inactive.
For `O=C(Nc1cccnc1)N1CCC(Cc2cccc(Oc3ccc(C(F)(F)F)cn3)c2)CC1`, the Potency entry in [1], in [2], in [3] and in test [9] was “inactive” throughout. Further, the outcome in test [4] and in test [5] was inactive. Moreover, the Potency in [6] is 16.6 µM (active); in test [8] it was 9.35 µM (active); in test [7], 18.7 µM (active); in [10], 9.35 µM (active).
As to `C[C@@H]1CN(Cc2ccc(F)cc2)[C@@H](C)CN1C(=O)c1cc2c(C(=O)C(=O)N(C)C)cn(C)c2cc1Cl`, the Potency entry in test [1], in test [2] and in [3] was “inactive” in each case. Besides, the result in test [4] and in test [5] was inactive. For the same molecule, the figures for the Potency in [8] and in test [10] were 9.35 µM (active) and 29.6 µM (active), respectively.
As to `Clc1ccc(Nc2nnc(Cc3ccncc3)c3ccccc23)cc1`, the Potency entry in test [1], in test [2], in test [3], in test [6] and in test [10] was “inactive” in each case. For the same molecule, the outcome in test [4] and in [5] was inactive. Further, the Potency in [7] was 18.7 µM (active).
With `NC(=O)c1ccc(-c2nc(-c3ccc4c(c3)OCO4)c(-c3ccccn3)[nH]2)cc1`, the Potency entry in [1], in test [2] and in [8] was “inactive” each time. Besides, the Potency in [6] was 14.8 µM (active).
Take `Cc1n[nH]c(C)c1Cc1sc2c(c1C(=O)N1C[C@H](O)CO1)c(=O)n(C)c(=O)n2CC(C)C`: the Potency entry in test [1], in test [2], in [3], in test [6] and in test [7] was “inactive” throughout. Moreover, the result in [4] and in test [5] was inactive.
With `CC(=O)NC(C)c1ccc(Oc2ccc(OC(C)C)cc2)cc1` (stereo unspecified), the Potency entry in test [1] and in test [2] was “inactive” throughout.
For the molecule `Cc1cc(SCc2sc(-c3ccc(C(F)(F)F)cc3)nc2C)ccc1OCC(=O)O`, in test [1], the Potency was 20.2 µM (active) and inactive. Besides, the Potency entry in test [2], in [9], in test [6], in test [7] and in [10] was “inactive” in each case. In addition, the molecule was classed as inactive in test [4] and in [5].
Turning to `CNC(=O)c1ccc(C)c(-n2c(C)cc(OCc3ccc(F)cc3F)c(Br)c2=O)c1`, the Potency result in test [1], in test [2], in test [3] and in [9] was “inactive” throughout. Besides, the molecule was called inactive in [4] and in [5]. Moreover, the Potency in test [8] was 14.8 µM (active); in [7], 20.9 µM (active); in test [10], 16.6 µM (active).
`COc1cc(Oc2ccnc3cc(OC)c(OC)cc23)ccc1NC(=O)NC(C)c1nccs1` (stereo unspecified): the Potency entry in test [1], in [2], in test [3] and in test [7] was “inactive” each time. In addition, the molecule was classed as inactive in [5].
Turning to `CN(C)c1ccc(C2Nc3ccc4ccccc4c3C3=C2C(=O)CC(C)(C)C3)cc1Br` (stereo unspecified), the Potency result in test [1], in test [2] and in test [3] was “inactive” each time. For the same molecule, the outcome in test [4] and in test [5] was inactive. The Potency in [8] is 2.35 µM (active).
Consider `CCC(C)(C)C(=O)O[C@H]1C[C@@H](C)C=C2C=C[C@H](C)[C@H](CC[C@@H]3C[C@@H](O)CC(=O)O3)[C@H]21`, for which the Potency result in test [1], in test [2] and in [7] was “inactive” in each case. In [10], the Potency is 18.7 µM (active).
